High-throughput results as filed in PubChem.
The list is not random: actives were taken first. Their share in the collection is about 0.95%.
TbPYK inhibitor – T. brucei pyruvate kinase inhibition. Potency, µM (titrated, usually from 76.8 µM), for the others: at the highest dose activity, negative = inhibition, actives largely listed as inhibitors. hit rate 0.12% among 410,000. TbPYK enzyme, Kinase-Glo Plus ATP luminescence, 45 min; note: nearly all actives have a fitted effect of over 50% in size
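TbPYK + substrate in 50 mM TEA pH 7.2, 100 mM KCl, 10 mM MgCl2, 0.05% BSA, 0.01% Tween-20; cpd pinned; ADP 130 uM final; 45 min RT; Kinase-Glo Plus 10 min; luminescence endpoint.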
LmPK inh – blocks Leishmania mexicana pyruvate kinase activity. Q27686. purified LmPK, Kinase-Glo ATP luminescence, 1 h. Potency, µM (titrated, usually from 57.5 µM), inactives show at the highest dose activity change, negative = inhibition, hits mostly inhibitors. hit rate 0.37% among 290,000. AID 1721
Target sequence (Q27686 whole entry, looked up): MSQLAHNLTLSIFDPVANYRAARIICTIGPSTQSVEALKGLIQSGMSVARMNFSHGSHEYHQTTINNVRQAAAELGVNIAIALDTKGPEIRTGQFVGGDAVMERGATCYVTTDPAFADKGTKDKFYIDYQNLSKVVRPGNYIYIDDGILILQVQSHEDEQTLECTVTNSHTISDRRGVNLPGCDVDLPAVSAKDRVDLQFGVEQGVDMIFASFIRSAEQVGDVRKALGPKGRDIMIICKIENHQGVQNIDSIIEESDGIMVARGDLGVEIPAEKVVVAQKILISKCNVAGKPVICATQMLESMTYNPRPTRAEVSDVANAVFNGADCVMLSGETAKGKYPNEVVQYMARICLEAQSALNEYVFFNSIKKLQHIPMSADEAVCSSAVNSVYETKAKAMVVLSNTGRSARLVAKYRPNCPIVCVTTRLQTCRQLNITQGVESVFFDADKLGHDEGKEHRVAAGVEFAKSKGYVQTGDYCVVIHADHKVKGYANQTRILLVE
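Kinase-Glo luminescence read after 1 h RT reaction of 0.1 nM LmPK with 0.5 mM PEP and 0.1 mM ADP. Activity scaled between uninhibited and enzyme-free controls.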
RE007 growth inh – less growth of the S. pombe RE007 Vpr strain | Potency, µM (doses to about 92.2 µM), for the others: at the highest dose activity change, negative = less growth, usual class: inhibitors | AID 651644 | hit rate 0.21% among 360,000 | S. pombe RE007 Vpr strain, BacTiter-Glo ATP luminescence, 24 h; active = well fitted falling curve with a large enough effect; inconclusive = small, poorly fitted or top-dose-only effect; inactive = no such curve, though single readings can be large or run the other way; note: nearly all actives have a fitted effect of over 50% in size
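Fission yeast RE007 carrying one integrated HIV-1 vpr copy, seeded at OD 0.01 in PMG+AL medium with 23 nL pinned compound. Grown 24 h at 30 degrees; viability read by BacTiter-Glo luminescence after 5 min.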
Giardia FBPA inh – blocks Giardia fructose-bisphosphate aldolase activity; A8B2U2; purified Giardia FBPA; Potency, µM (top dose mostly 59.6 µM), for the others: top-dose activity, negative = inhibition, actives largely listed as inhibitors; hit rate 0.71% among 290,000; note: nearly all actives have a fitted effect of over 55% in size
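Giardia FBPA (40 nM reagent) was preincubated 10 min at RT with compound (up to 57.5 uM final), then substrate plus GAPDH/TPI/NAD/arsenate coupling system with diaphorase/resazurin was added; resorufin fluorescence (525/598 nm) was read after 20 min.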
Active calls of the source: *; ? = inconclusive; . = no result shown; [ ] = another dose, or the depositor's remark. Unless noted, calls come from the whole dose curve; as a rule, active = well fitted curve in the direction sought with a large enough effect; inconclusive = small, poorly fitted or top-dose-only effect, or another doubt; inactive = no such curve, though single readings can be large; an effect the other way counts as inactive or inconclusive. % is set by controls: 0 for no effect and ±100 for the full control effect; potency is the fitted concentration of half-maximal effect.

SMILES | TbPYK inhibitor | LmPK inh | RE007 growth inh | Giardia FBPA inh
Cc1[nH]n(-c2ccccc2)c(=O)c1C(C[N+](=O)[O-])c1ccc(Cl)cc1 (stereo unspecified) | -5% | 1% | 28µM* | ?
c1coc(-c2nc(-c3ccncc3)no2)c1 | -19% | 22µM* | -28% | 1%
O=C(c1sc2cc(F)ccc2c1Cl)N1CCN(c2cccc(Cl)c2)CC1 | -1% | 7% | -12% | 0%
CCN(CC)C(=O)c1nc(-c2cccc3ccccc23)no1 | 2% | . | -3% | .
C(=N\NC1=Nc2cccc3cccc1c23)/c1ccccn1 | 0% | -1% | ? | ?
C/C(=N\NC(=O)c1cccc2ccccc12)c1cccs1 | -6% | -2% | 19% | ?
c1ccc(-c2nc(-c3ccncc3)no2)cc1 | -14% | 14µM* | -19% | -13%
CCCCC/C=C\C/C=C\CCCCCCCC(=O)NC(C)C(=O)O (stereo unspecified) | . | . | . | 4%
Cn1c(=O)c2cc(NC(=O)NCc3ccc(F)cc3)ccc2n1C | -4% | . | 5%[18.4 µM] | .
CN(C)C(=O)Oc1ccc(OC(=O)c2ccccc2)cc1 | ? | 13µM* | -20% | -3%
O=C(NC(=S)N1CCCCC1)c1cccnc1 | -6% | 0% | 19% | ?
Nc1nc(N)c2c(ccc3c2ccn3Cc2cccc([N+](=O)[O-])c2)n1 | 1% | . | 5.6µM* | .
O=[N+]([O-])c1cc(O)c2ncccc2c1 | 0% | 13% | 7.9µM* | ?
COCC1=C(C(=O)OC(C)OC(=O)OC(C)C)N2C(=O)C(NC(=O)/C(=N/OC)c3csc(N)n3)[C@H]2SC1 (stereo partly specified) | -10% | . | . | .
Oc1ccc(-c2n[nH]c(=S)n2Cc2ccccc2)cc1 | ? | 8.9µM* | 14% | -5%
Cc1cccc(C(=O)Oc2csc(=S)n2C(=O)c2cccc(C)c2)c1 | 28µM* | -21% | -16% | 11%
Cc1onc(-c2c(F)cccc2Cl)c1C(=O)N1CCCc2ccccc21 | 7.1µM* | 5% | -19% | -8%
Fc1ccccc1-c1n[nH]c(=S)n1Cc1ccccc1 | ? | ? | -11% | 24%
CCOc1ccc(C(=O)c2ccc(O)c(O)c2O)cc1 | . | . | . | 16µM*
COC(=O)c1ccc2nc(-c3ccc(S(C)(=O)=O)cc3)cn2c1 | -1% | -1% | -15% | -2%
Cc1nc2n(c(=O)c1CCN1CCC(c3noc4cc(F)ccc34)CC1)CCC[C@@H]2O | -5% | . | . | .
Cc1onc(-c2ccccc2Cl)c1C(=O)N1CCCc2ccccc21 | ? | 1% | 0% | -6%
CCCCN=C1NN=C(c2ccc3c(c2)OCCO3)CS1 | ? | -3%[11.5 µM] | -13% | -11%
O=C1C(O)=C(O)C(=O)C(O)=C1O | -12% | . | . | 13µM*
O=C(CC1OC(=O)c2ccccc21)Nc1ccccc1N1CCOCC1 (stereo unspecified) | 4% | 3% | -13% | 5%
SMILES | TbPYK inhibitor | LmPK inh | RE007 growth inh | Giardia FBPA inh
COc1ccc(Cc2n[nH]c(=S)n2-c2cc(C)ccc2C)cc1OC | ? | . | 3% | .
C/C(=N\NC(=O)c1ccccc1O)c1cccs1 | -26% | 14µM* | -25% | -17%
Cc1c(C)c2c(c(C)c1OC(=O)CCC(=O)OCCO)CC[C@](C)(CCC[C@H](C)CCC[C@H](C)CCCC(C)C)O2 | 4% | . | . | .
C(=NNc1ccc2ccccc2n1)c1ccccn1 | -16% | . | 28µM* | .
CCN1CCOC(=O)C1CC(=O)Nc1ccccc1C(F)(F)F (stereo unspecified) | 0% | . | . | .
Cc1nc(NS(=O)(=O)c2ccc(N)cc2)nc(C)c1Br | -2% | . | . | .
Cn1nnc(NC(=O)c2ccco2)n1 | 6% | 0% | 10% | 7%
Cc1nnc(N/N=C/c2ccc(Br)cc2)n1N | -3% | 11% | 2% | ?
Cc1scc(-c2n[nH]c(=S)n2Cc2ccccc2)c1C | 3.2µM* | ? | -8% | 14%
CN(C)c1ccc(C=C2C(=O)NC(=S)NC2=O)cc1 | 32µM* | . | 33% | .
CCCNC(=O)C1(C)CCCN(C(=O)c2cccc(C#N)c2)C1 (stereo unspecified) | -9% | . | 1% | .
CC(C)OCCCn1c(-c2ccc(Br)cc2)c[nH]c1=S | ? | 13µM* | 9% | -4%
O=c1c2ccccc2sn1-c1ccc(Cl)cc1 | 32µM* | . | 8.9µM* | .
COc1ccc(OC)c(-n2c(-c3cccc(O)c3)n[nH]c2=S)c1 | 14µM* | 2µM* | 1% | -11%
O=C(Oc1csc(=S)n1C(=O)c1ccccc1)c1ccccc1 | ? | -22% | 136% | 8%
O=C1NC(=S)S/C1=C\C=C\c1ccc([N+](=O)[O-])o1 | -19% | -13% | 40µM* | -20%
CC1=CC(=O)C=CC1=Nc1ccc(N(C)C)cc1 | 35µM* | . | -9%[18.4 µM] | .
CC1(C)OC(=O)C(=Cc2ccc(-c3ccc(Cl)c(C(=O)O)c3)o2)C(=O)O1 | 16µM* | 32% | 43% | -16%
NC(=O)CCC1NC(=O)C(Cc2ccccc2)NC(=O)C(Cc2ccc(O)cc2)NC(=O)CCSSCC(C(=O)N2CCCC2C(=O)NC(CCCN=C(N)N)C(=O)NCC(N)=O)NC(=O)C(CC(N)=O)NC1=O (stereo unspecified) | 6% | . | . | .
Cc1ccc(C)c(NC(=O)C2CCN(S(=O)(=O)c3c(C)noc3/C=C/c3cccs3)CC2)c1 | -3% | . | . | .
Cc1[nH]n(-c2ccc([N+](=O)[O-])cc2)c(=O)c1C=NCCc1c[nH]c2ccccc12 | -3% | -15% | ? | 4%
COc1ccc(OC)c(-n2c(-c3ccc(C)cc3)n[nH]c2=S)c1 | ? | 2.5µM* | -1% | 2%
O=C1C(=Cc2ccccc2[N+](=O)[O-])Cc2ccccc21 | -5% | . | 2.5µM* | .
O=C(Nc1ccccc1)Nc1nnc([C@@H]2C[C@H](O)[C@@H](CO)O2)s1 | -3% | . | 11%[18.4 µM] | .
Cc1[nH]n(-c2ccccc2)c(=O)c1C(C[N+](=O)[O-])c1ccc(F)cc1 (stereo unspecified) | 0% | 6% | ? | ?
SMILES | TbPYK inhibitor | LmPK inh | RE007 growth inh | Giardia FBPA inh
Cc1[nH]n(-c2ccc([N+](=O)[O-])cc2)c(=O)c1C=NCCN1CCN(C(=O)c2ccc(Br)cc2)CC1 | -6% | -25% | 7.1µM* | 6%
Cc1ccc(NS(=O)(=O)c2ccc3c(c2)CCCN3C(=O)C2CCC2)c(C)c1 | -2% | . | . | .
CCCOc1ccc(N2C(=O)CC(SCC(N)C(=O)OCC)C2=O)cc1 (stereo unspecified) | -1% | -5% | ? | ?
O=C(NCc1ccccc1)c1noc2c1CCCC2 | -4% | -11% | 16µM* | 6%
CC(=O)NCCCC[C@H](NC(=O)OC(C)(C)C)C(=O)Nc1ccc2c(C(F)(F)F)cc(=O)oc2c1 | . | . | . | 0%
Cc1nnc(N/N=C/c2ccc([N+](=O)[O-])cc2)n1N | 3% | 18% | 16% | 16µM*
O=C(c1ccccc1)C1CC1c1ccccc1 (stereo unspecified) | 3% | . | 18µM* | .
C[C@]12CC[C@@H]3c4ccc(O)c(O)c4CC[C@H]3[C@@H]1CC[C@@H]2O | 10µM* | 1µM* | 5%[18.4 µM] | 13µM*
